# Screening results from PubChem.
# The list is not random: actives were taken first. Their share in the collection is about 2.8%.
# IP6K1 inh = IP6K1 kinase inhibition; IP6K1 kinase, ADP-Glo luminescence, 2 h; stronger effect = lower value; activity change, % (series mostly up to about 58 µM); hit rate 0.81% among 140,000; in the data active = activity change below about -25%; note: % is set by controls: 0 for no effect and ±100 for the full control effect
# Target sequence (Q92551 whole entry, looked up): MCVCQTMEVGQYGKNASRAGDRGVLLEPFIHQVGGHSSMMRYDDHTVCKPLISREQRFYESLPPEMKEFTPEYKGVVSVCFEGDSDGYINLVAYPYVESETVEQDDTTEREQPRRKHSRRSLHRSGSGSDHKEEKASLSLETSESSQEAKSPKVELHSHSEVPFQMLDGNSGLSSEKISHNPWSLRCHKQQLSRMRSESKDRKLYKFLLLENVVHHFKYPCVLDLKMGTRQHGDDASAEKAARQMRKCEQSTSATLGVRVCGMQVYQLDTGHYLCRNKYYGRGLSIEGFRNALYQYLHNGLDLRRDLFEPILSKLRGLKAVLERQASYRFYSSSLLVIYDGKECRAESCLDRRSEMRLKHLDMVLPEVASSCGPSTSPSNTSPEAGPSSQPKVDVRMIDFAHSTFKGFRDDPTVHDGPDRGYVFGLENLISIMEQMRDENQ
#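 ADP-Glo luminescence measures ADP made by human IP6K1 during a 2 h RT reaction with ATP/IP6 (mix at 1.3 mM/130 uM); top library doses 57.5 and 19.1 uM final.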
# KDM5B inh = blocks human KDM5B histone demethylase activity; KDM5B demethylase, FDH-coupled NADH fluorescence (FDH is formaldehyde dehydrogenase); Potency, µM (titrated, usually from 57.7 µM), most hits filed as inhibitors; AID 1347165; hit rate 2.6% among 220,000; note: potency is the fitted concentration of half-maximal effect; 0% is about no effect; nearly all actives have a fitted effect of over 70% in size
#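 Here, H3K4me3 peptide (12.5 µM in substrate mix) is demethylated by KDM5BΔAP, 200 nM final, after 10 min compound exposure. Formaldehyde product is coupled through FDH (0.25 U/mL in mix) to NADH fluorescence; 30-min ΔRFU feeds dose-response curves.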
# SNCA expr inhib = inhibitors of alpha-synuclein (SNCA) gene expression; HEK-293 SNCA-luciferase knock-in, luminescence, 24 h; Potency, µM (doses to about 57.2 µM), for the others: top-dose activity change, negative = inhibition, actives largely listed as inhibitors; hit rate 0.17% among 140,000;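 note: potency is the fitted concentration of half-maximal effect; plate controls were DMSO cells for no effect and cell-free wells for full effect; nearly all actives have a fitted effect of over 45% in size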
# SNCA viab count = reduces viability of HEK-293 SNCA reporter cells. Potency, µM (series often up to 57.1 µM), without a hit: at the top dose activity change, negative = cytotoxicity, hits mostly cytotoxic. HEK-293-SNCA-luc viability, GF-AFC fluorescence, 24 h. hit rate 0.12% among 150,000;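 note: potency is the fitted concentration of half-maximal effect; 0% = DMSO-treated cells and -100% = medium-only wells without cells; nearly all actives have a fitted effect of over 30% in size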
#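 HEK-293-SNCA-luc cells (1500/well) plated 24 h, then exposed 24 h to a dilution series; GF-AFC added 30 min at 37C, fluorescence 405/540 nm; normalised to medium-only and DMSO wells, Hill fit.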
# Starred values were filed as active, the others as inactive; i = inactive; ? = inconclusive; / = no result given; ! = not confirmed by another sample; [ ] = another dose, or the depositor's remark. Unless noted, calls come from the whole dose curve; as a rule, active = well fitted curve in the direction sought with a large enough effect; inconclusive = small, poorly fitted or top-dose-only effect, or another doubt; inactive = no such curve, though single readings can be large; an effect the other way counts as inactive or inconclusive.
SMILES,IP6K1 inh,KDM5B inh,SNCA expr inhib,SNCA viab count
Cc1nn2c(c1-c1ccnn1C(C)C)N(Cc1ccc(O)cc1)CCC2,21.0,i,6.4%[87.6 µM],5.5%[87.6 µM]
CN(CCO)C[C@@H]1CN(C(=O)c2nc3ccccc3[nH]c2=O)C[C@@H]1CO,9.3,28.2µM*,?,-3.2%
O=C(CCc1ccccc1)N1CCc2nc3cc(-c4ccccc4)[nH]n3c(=O)c2C1,14.0,?,1.8%,8.1%
Cn1cc(Nc2ccc(Cl)cc2)c2nc(CN3CC[S+](=O)([O-])CC3)cn2c1=O,13.6,28.2µM*,10.3%[87.6 µM],-2.4%[87.6 µM]
CN1CCC2(C1)CN(CC1CC1)c1ccc(C(=O)NC3CCCCC3)cc12 (stereo not drawn),12.0,39.8µM*,6.8%[87.6 µM],2.9%[87.6 µM]
CCN(Cc1ccccc1)C(=O)c1cc2c(N3CCCC3)nc(C)cn2n1,-0.6,25.1µM*,-21.3%,-1.4%
CCc1noc(-c2cccn3c(CNC(=O)Cc4cccc(OC)c4)nnc23)n1,-1.0,?,13.6%,-10.3%
COc1ccc(-c2cc(C(=O)NCc3cnn(C)c3)c3c(c2)N(C)CCO3)cc1,-24.1,35.5µM*,?,-21.0%[87.6 µM]
CN1CCN(c2cc(=O)c3ccnc(-c4ccnn4C)c3o2)CC1,-13.5,39.8µM*,?,2.3%[87.6 µM]
CCCN1CCN(C(=O)Cn2nc(C)c3sc(-c4ccccc4)nc3c2=O)CC1,11.8,31.6µM*,0.5%,-2.4%
c1ccc(CN(C2COC2)[C@@H]2C[C@@H]3CO[C@H](c4ccccc4)C[C@@H]3C2)cc1,27.2,/,/,/
O=C(Cc1cccc(F)c1)N1CCC2(CC1)CN(c1ncccn1)CC2CO (stereo not drawn),23.1,22.4µM*,-17.1%,5.5%
CC(=O)Nc1ccc(C2(C(=O)N3CCN(c4ccccc4)CC3)CCCCC2)cc1,8.2,i,3.7%,-8.7%
Cc1noc(-c2cccs2)c1C(=O)NC1CCc2ccccc21 (stereo not drawn),-12.7,28.2µM*,2.7%,-1.3%
Cc1noc(-c2cn(C3CCN(C(=O)c4cccc5[nH]ccc45)CC3)nn2)n1,17.4,?,3.8%,-0.8%
COC(=O)c1c(NC(=O)CN2CCN(C(=O)C3CCCO3)CC2)sc2c1CCC2 (stereo not drawn),/,i,/,/
Cc1cc(C)c(CNC(=O)c2cc(-c3ccc(CO)cc3)cc3c2OCCN3C)c(=O)[nH]1,-2.3,31.6µM*,0.1%[87.6 µM],-16.8%[87.6 µM]
Cc1ccc(Nc2nc(C(=O)OCC(=O)c3ccc(Br)cc3)cs2)cc1,/,i,/,/
CCCCn1c(=O)[nH]c(=O)c2c1nc(CSc1nnnn1C1CC1)n2C,/,i,/,/
O=C(Nc1ccc(F)cc1)c1cc2n(n1)CC(c1ccc3c(c1)OCO3)OC2 (stereo not drawn),-4.3,?,?,-14.1%
CC1CCCN(c2ccc3ncccc3c2[N+](=O)[O-])C1 (stereo not drawn),/,i,/,/
Cc1noc(-c2cccs2)c1C(=O)NCCCCc1ccccc1,-10.3,31.6µM*,5.3%,-1.5%
CN(C)c1ccc(C(=O)N2CCN(S(C)(=O)=O)[C@H](C(=O)N[C@H](Cc3c[nH]c4ccccc34)C(N)=O)C2)cc1,-12.6,i,14.0%,1.3%
C[C@]1(O)CCN(Cc2ccc(-c3ccccc3C#N)o2)C[C@@H]1O,13.1,25.1µM*,1.8%,8.0%
Cc1nnc(-c2cc(Nc3cccc(N(C)C)c3)ccn2)n1Cc1ccccc1,0.5,31.6µM*,51.6%[87.6 µM],11.7%[87.6 µM]
SMILES,IP6K1 inh,KDM5B inh,SNCA expr inhib,SNCA viab count
Cc1ccnc(NC(=O)C2CC(=O)N(c3n[nH]c4cccc(F)c34)C2)c1 (stereo not drawn),2.7,i,-14.7%,4.8%
Cc1cccc(NC(=O)Nc2ccc(C)n(CC(=O)O)c2=O)c1,5.7,20µM*,-7.2%,14.7%
O=C(c1ccncc1)N1CCC(c2nnc3n2CCNC3)CC1,20.7,35.5µM*,-2.0%,-8.5%
COc1cccc(CN2CCc3nc(C(=O)NCC4CC4)oc3CC2)c1,-6.2,39.8µM*,45.5%[87.6 µM],-2.7%[87.6 µM]
O=C(NCc1cccc(Cl)c1)c1noc(-c2ccc3c(c2)OCO3)n1,-3.1,28.2µM*,12.8%,0.1%
COCCN=C1Nc2ncccc2NC12CCCN(C(=O)c1cccc(OC)c1)C2 (stereo not drawn),3.3,31.6µM*,-5.1%,2.8%
COc1ccccc1C(=O)NCc1nnc2cc(-c3nc(C4CC4)no3)ccn12,6.7,28.2µM*,-20.0%,-8.0%
O=C(NC1CC1)c1nc(-c2cccnc2)c2cnccn12,6.0,?,4.2%[87.6 µM],10.7%[87.6 µM]
Cc1ccc(C(CNC(=O)c2sc3ccccc3c2Cl)N2CCCC2)o1 (stereo not drawn),/,i,/,/
COc1cccc(-c2cc(C(=O)NCc3cccnc3)c3c(c2)N(C)CCO3)c1OC,-18.1,35.5µM*,14.1%[87.6 µM],-27.0%[87.6 µM]
COc1ccc(-c2nc3c(c(=O)[nH]2)CCN(C(=O)Nc2cc(F)cc(F)c2)C3)cc1,-0.5,17.8µM*,?,2.8%
O=C(C1CCCN(Cc2cccc(-c3ccc(F)cc3F)c2)C1)N1CCC(Cc2ccccc2)CC1 (stereo not drawn),6.7,/,-15.3%,4.5%
Cc1ccc(-c2cc(C(=O)NCc3c(C)cc(C)[nH]c3=O)c3c(c2)N(C)CCO3)cc1,-21.8,?,3.2%[87.6 µM],2.3%[87.6 µM]
C[C@]1(CO)[C@H]2Cc3sc(-c4ccccc4)nc3[C@@H](CC(=O)N3CCOCC3)[C@]2(C)CC[C@H]1O,-7.8,?,?,1.8%
O=C1CC(c2c[nH]c3ccccc23)c2c(c3ccccc3[nH]c2=O)O1 (stereo not drawn),/,i,/,/
Cc1cccc2c1O[C@H]1[C@H](CO)CN(C(=O)CC(C)C)[C@@H]21,10.0,/,/,/
CC(=O)N1CCCN(c2cc(Cl)nc3ccnn23)CC1,30.0,i,33.1%[87.6 µM],10.5%[87.6 µM]
CO[C@H]1C(=O)N(C2CCN(C(=O)c3cccc4[nH]ccc34)CC2)[C@H]1c1ccncc1,25.4,25.1µM*,7.6%,-1.0%
O=C1NCC2(CCCN(C(=O)CCc3nc4ccccc4[nH]c3=O)C2)O1 (stereo not drawn),10.1,22.4µM*,6.3%,1.0%
C[S+](=O)([O-])Nc1cccc(-c2cc3c(ccn3Cc3ccncc3)c(N3CCOCC3)n2)c1,-20.2,3.16µM*,-7.0%,1.3%
CN(C)C[C@@H]1CN(c2ncccn2)C[C@H]1NC(=O)c1c(F)cccc1F,4.7,31.6µM*,-16.8%,-2.0%
CC(=O)N1CCC(N2C[C@@H]3C[C@H](C2)c2c(NC(=O)NC4CCCCC4)ccc(=O)n2C3)CC1,16.8,?,12.7%,-7.5%
O=C(COC(=O)c1csc(NCc2ccccc2)n1)NC1CCCC1,/,i,/,/
Cc1cc(C)cc(NC(=O)CSCc2cc(=O)n3oc(C)cc3n2)c1,/,i,/,/
COC1CCCN(c2cc(-c3cccnc3)nc3c(C)noc23)C1 (stereo not drawn),1.1,i,-7.8%[87.6 µM],9.9%[87.6 µM]
SMILES,IP6K1 inh,KDM5B inh,SNCA expr inhib,SNCA viab count
Cc1cc2ccccc2n1CC(=O)N1CCCCCC1,/,i,/,/
OCCCNC(=S)NCCSc1ccccc1,/,i,/,/
Cc1cccc(NC(=O)Nc2ccc(C)n(CC(=O)Nc3ccc(C)c(C)c3)c2=O)c1,3.9,i,10.0%,-27.0%
CC(C)S(=O)(=O)CCNc1nccc(-c2cccnc2)n1,-3.5,31.6µM*,?,5.2%
CCCc1nc(C)c2c(=O)[nH]c(-c3cc(S(=O)(=O)N4CCN(CC)CC4)ccc3OCC)nn12,-12.6,/,?,27.1µM*!
O=C(NCc1ccccc1F)c1nc2sccn2c1-c1ccc(C(F)(F)F)cc1,3.2,/,-26.4%,-19.8%
